Whole data set: some 1,400 sequences, median “thermal melting temperature (Tm) of peptide-HLA complex” near 60, cut for the lowest 2% near 45. This is one part of a sample in which the lowest values are shown more often than they occur.
What follows are sequences tested against HLA-B*07:02 (assay: thermal melting temperature (Tm) of peptide-HLA complex; higher = more thermostable pHLA complex). Details: C1R-B*07:02.
With IPKLPAVSF the thermal melting temperature was 63.1 °C.
Work on DPMKARVVL yielded a thermal melting temperature of 49.3 °C.
Sequence LPQYRLISI has a thermal melting temperature of 61.3 °C.
In the case of LPRTPSYSI, the thermal melting temperature is reported as 62.1 °C.
Sequence YPNERFELL has a thermal melting temperature of 63.1 °C.
YIDEGRLVL gave a thermal melting temperature of 51.6 °C.
LPHSATVTL gave a thermal melting temperature of 60.7 °C.
With VPEVTKPSL the thermal melting temperature was 57.6 °C.
Sequence LPTSPGPAL has a thermal melting temperature of 40.6 °C.
KPMPSLPQL was tested, and the thermal melting temperature was 44.9 °C.
HPISSEELLSL was tested, and the thermal melting temperature was 58.6 °C.
For FPIPAAEVDRL, the thermal melting temperature was 62.2 °C.
Sequence APFEPLASGIL has a thermal melting temperature of 60.7 °C.
Sequence GPRSSLRVL has a thermal melting temperature of 58.9 °C.
LPGLRDLVL was tested, and the thermal melting temperature was 61.7 °C.
With RPADSMLNVL the thermal melting temperature was 62 °C.
For APREHPFVL, the thermal melting temperature was 61 °C.
Sequence IPRPEVQAL has a thermal melting temperature of 54.1 °C.
With IPRSITVLV the thermal melting temperature was 62.4 °C.
Work on HPISNNNSL yielded a thermal melting temperature of 41.6 °C.
In the case of YLRDTLLAL, the thermal melting temperature is reported as 53.6 °C.
Work on RPAPLVQQL yielded a thermal melting temperature of 58.3 °C.
RPFFPLTATL gave a thermal melting temperature of 49.6 °C.
With SPVLRNFTF the thermal melting temperature was 41.7 °C.
RPKALTQVL showed a thermal melting temperature of 61 °C.
Sequence APILRARLLPL has a thermal melting temperature of 47.3 °C.
RPVLWVGV showed a thermal melting temperature of 60.8 °C.
MPKVKTIEL showed a thermal melting temperature of 56.4 °C.
In the case of VPQVKASAL, the thermal melting temperature is reported as 59 °C.
For KPHIGLTEL, the thermal melting temperature was 60.7 °C.
RPSLLPLH showed a thermal melting temperature of 61.5 °C.
Sequence VPNWHRDLV has a thermal melting temperature of 58.3 °C.
With LPAPKGPAL the thermal melting temperature was 57.9 °C.
SPRPALPALL gave a thermal melting temperature of 60.2 °C.
With SPRPALPALLV the thermal melting temperature was 59.4 °C.
In the case of YPKRPLLGL, the thermal melting temperature is reported as 61.3 °C.
RPAANPIQFTL was tested, and the thermal melting temperature was 59.8 °C.
With VPRAILVDL the thermal melting temperature was 62.4 °C.
In the case of SPRPPAEGF, the thermal melting temperature is reported as 55.8 °C.
Sequence NPMVTGTSV has a thermal melting temperature of 56.3 °C.
Work on NPRQPLPASGL yielded a thermal melting temperature of 58.3 °C.
RPQLKGVVL gave a thermal melting temperature of 61.1 °C.
QPVAGRPSL gave a thermal melting temperature of 55.8 °C.
Sequence SPLVSRLTLY has a thermal melting temperature of 41.1 °C.
In the case of MPHVPITTL, the thermal melting temperature is reported as 61.3 °C.
SPLPSPSAM showed a thermal melting temperature of 63.8 °C.
APSDLRTIQTF gave a thermal melting temperature of 62.8 °C.
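Also: lysates heated 10 min at 37–73 °C, complexes pulled down with pan-HLA I antibody, peptide signal by DIA-MS relative to 37 °C, Tm where half the complex is unfolded.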
